Several values for one entry are separate records, joined by “and”; a condition that tells them apart may be missing. Equal values may be shown once. Out of some 5,500 compounds screened, about 2,000 (36%) were called active. Another 18% or so got no clear call; they are omitted. Rule as the data show it: active = normalized growth mostly below about 0.91 (no sharp cut-off); inconclusive = no clear call, values can overlap the other calls; inactive = mostly above about 0.92. The list shows a part of the results.
Test: chemical genetic growth profiling, strain panel (AID 1159580);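 also: tested at 20 µM; growth read once vehicle control cultures reached saturation at 30 °C; 1 = growth at the plate median or of vehicle wells; lower values mean less growth of the strain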
Details: S. cerevisiae deletion strains, growth OD

Measured: normalized growth

O=C(CCc1ccc(O)cc1)c1c(O)cc(O)cc1O[C@@H]1O[C@H](CO)[C@@H](O)[C@H](O)[C@H]1O
inactive: locus YAL021C, strain ccr4, stronger effect = lower value 1.01 | locus YAL026C, strain drs2, stronger effect = lower value 1.01 | locus YAL030W, strain snc1, stronger effect = lower value 1.01 | locus YBL061C, strain skt5, stronger effect = lower value 1.02 | locus YBR009C, strain hhf1, stronger effect = lower value 1.02 | locus YBR021W, strain FUR4, stronger effect = lower value 1.01 | locus YBR023C, strain chs3, stronger effect = lower value 1.01 | locus YBR171W, strain sec66, stronger effect = lower value 1.05 | locus YBR229C, strain ROT2, stronger effect = lower value 1.02 | locus YBR231C, strain swc5, stronger effect = lower value 1.02 | locus YBR279W, strain paf1, stronger effect = lower value 1 | locus YCL011C, strain gbp2, stronger effect = lower value 1.02 | locus YCL016C, strain dcc1, stronger effect = lower value 1.02 | locus YCL029C, strain bik1, stronger effect = lower value 0.982 | locus YCL061C, strain MRC1, stronger effect = lower value 1.02 | locus YCL069W, strain vba3, stronger effect = lower value 1.01 | locus YCR088W, strain abp1, stronger effect = lower value 1.01 | locus YDL005C, strain med2, stronger effect = lower value 1.02 | locus YDL035C, strain GPR1, stronger effect = lower value 1.04 | locus YDL040C, strain nat1, stronger effect = lower value 1.01 | locus YDL074C, strain BRE1, stronger effect = lower value 1.05 | locus YDL101C, strain DUN1, stronger effect = lower value 1.02 | locus YDL134C, strain PPH21, stronger effect = lower value 1.06 | locus YDL185W, strain tfp1, stronger effect = lower value 0.993 | locus YDL192W, strain arf1, stronger effect = lower value 0.986 | locus YDR001C, strain nth1, stronger effect = lower value 1.01 | locus YDR069C, strain doa4, stronger effect = lower value 1.03 | locus YDR101C, strain arx1, stronger effect = lower value 0.998 | locus YDR137W, strain rgp1, stronger effect = lower value 0.993 | locus YDR159W, strain sac3, stronger effect = lower value 1.03 | locus YDR162C, strain NBP2, stronger effect = lower value 1.06 | locus YDR195W, strain ref2 0.997 | locus YDR297W, strain sur2, stronger effect = lower value 1.02 | locus YDR318W, strain mcm21, stronger effect = lower value 0.986 | locus YDR334W, strain swr1, stronger effect = lower value 1.02 | locus YDR335W, strain msn5, stronger effect = lower value 1.01 | locus YDR388W, stronger effect = lower value 0.992 | locus YDR392W, strain spt3, stronger effect = lower value 1.02 | locus YDR502C, strain sam2, stronger effect = lower value 0.998 | locus YEL003W, strain gim4, stronger effect = lower value 1.01 | locus YEL037C, strain rad23, stronger effect = lower value 1.01 | locus YEL061C, strain CIN8 (second series), stronger effect = lower value 1.01 | locus YEL061C, strain CIN8, stronger effect = lower value 1.02 | locus YER015W, strain faa2, stronger effect = lower value 1.02 | locus YER016W, strain bim1, stronger effect = lower value 1.01 | locus YER110C, stronger effect = lower value 0.981 | locus YER111C, strain swi4, stronger effect = lower value 1.02 | locus YER155C, strain BEM2 (second series), stronger effect = lower value 1.02 | locus YER155C, strain BEM2, stronger effect = lower value 1 | locus YER167W, strain BCK2, stronger effect = lower value 1.02 | locus YFR010W, strain ubp6, stronger effect = lower value 1.01 | locus YGL078C, strain dbp3, stronger effect = lower value 0.985 | locus YGL086W, strain mad1, stronger effect = lower value 1.01 | locus YGL167C, strain pmr1, stronger effect = lower value 1.03 | locus YGL173C, strain kem1, stronger effect = lower value 1.02 | locus YGL227W, strain vid30, stronger effect = lower value 1.02 | locus YGL240W, strain doc1, stronger effect = lower value 1.02 | locus YGL248W, strain PDE1, stronger effect = lower value 1.03 | locus YGL253W, strain hxk2, stronger effect = lower value 1.02 | locus YGR135W, strain pre9, stronger effect = lower value 1 | locus YGR252W, strain gcn5, stronger effect = lower value 1.01 | locus YHR013C, strain ard1, stronger effect = lower value 1.03 | locus YHR027C, strain rpn1, stronger effect = lower value 1.02 | locus YHR030C, strain SLT2, stronger effect = lower value 1.02 and 0.996 | locus YHR079C, strain IRE1 (second series), stronger effect = lower value 1 | locus YHR079C, strain IRE1, stronger effect = lower value 0.972 | locus YHR094C, strain hxt1, stronger effect = lower value 0.988 | locus YHR129C, strain ARP1, stronger effect = lower value 1.03 | locus YHR142W, strain chs7, stronger effect = lower value 1.02 | locus YHR200W, strain rpn10, stronger effect = lower value 1.02 | locus YIL066C, strain RNR3, stronger effect = lower value 1.05 | locus YIL073C, strain SPO22, stronger effect = lower value 1.01 | locus YIL125W, strain kgd1, stronger effect = lower value 0.986 | locus YIR030C, strain dcg1, stronger effect = lower value 0.973 | locus YJL092W, strain hpr5, stronger effect = lower value 1.02 | locus YJL095W, strain BCK1 (second series), stronger effect = lower value 1.01 | locus YJL095W, strain BCK1, stronger effect = lower value 1.05 and 0.981 | locus YJL115W, strain asf1, stronger effect = lower value 1.01 | locus YJL129C, strain trk1, stronger effect = lower value 1.01 | locus YJL134W, strain LCB3, stronger effect = lower value 1.01 | locus YJL154C, strain vps35, stronger effect = lower value 1.01 | locus YJL164C, strain tpk1, stronger effect = lower value 1.02 | locus YJL166W, strain qcr8, stronger effect = lower value 1.02 | locus YJL168C, strain set2, stronger effect = lower value 0.983 | locus YJL187C, strain SWE1 (second series), stronger effect = lower value 1.03 | locus YJL187C, strain SWE1, stronger effect = lower value 1.04 | locus YJR043C, strain POL32, stronger effect = lower value 1.06 | locus YJR066W, strain TOR1, stronger effect = lower value 0.942
